This is one part of a sample in which hits are shown more often than they occur.
Methyltransferases = Primary Screen for Target Class Profiling of Small Molecule Inhibitors of Methyltransferases. purified enzyme, MTase-Glo SAH luminescence; active compounds read low. calls only at 40 µM. 25,000 tested, 3.9% active; call rule not given here
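Each enzyme was reacted with SAM and its substrate, with compounds tested once at 40 uM; SAH formed was read by MTase-Glo luminescence.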
MTase-Glo ctr = Counterscreen for Target Class Profiling of Small Molecule Inhibitors of Methyltransferases; shares compounds with Methyltransferases; MTase-Glo coupled enzymes, SAH conversion luminescence, no MTase; Potency, µM (titrated, usually from 57.3 µM), for the others: top-dose activity change, negative = inhibition, actives largely listed as inhibitors; 180 tested, 6% active; active = well fitted inhibition curve with a large enough effect; note: potency is the fitted concentration of half-maximal effect
Active calls of the source: *; i = inactive; + = active, no number; [ ] = dose if it differs, or a comment. % is set by controls: 0 for no effect and ±100 for the full control effect.

SMILES	Methyltransferases	others
COc1cccc(Nc2cc3c(cn2)CN(Cc2cccnc2)CCN3)c1	+	MTase-Glo ctr=-5%[85.7 µM]
CCc1cccc(N2C(=O)c3ccc(-c4ccco4)n3CC2(C)C(=O)NC2CCCC2)c1 (stereo not drawn)	i
Cc1cc(C)cc(NC(=O)Cn2nc3n(CC(C)C)c(=O)c4ccc(C(=O)NC(C)C)cc4n3c2=O)c1	i
CNC(=O)NCCc1ncc(C)n1C1CCCCCCC1	+	MTase-Glo ctr=0%
OCCc1ccc(O[C@@H]2O[C@H](CO)[C@@H](O)[C@H](O)[C@H]2O)c(O)c1	i
Cc1csc(CN(C)C(=O)CC(c2ccccc2)c2ccc3c(c2)OCO3)n1 (stereo not drawn)	i
COc1ccccc1CNC(=O)C1(C)Cn2cnc(C(=O)NCc3cccnc3)c2C(=O)N1C1CC1 (stereo not drawn)	i
Cc1cc(-c2nc3ccncc3[nH]2)c(C)[nH]1	+	MTase-Glo ctr=-3%[114 µM]
CCCn1c(=O)c2ccc(C(=O)NCC(C)C)cc2n2c(=O)n(Cc3ccccc3F)nc12	i
CCN1CCN(C(=O)C2CCCN(Cc3ccncc3)CCC(=O)NCC2)CC1 (stereo not drawn)	i
CCOc1ccccc1CN1C(=O)c2c(C(=O)OC)ncn2CC1(C)C(=O)NC1CCCCCC1 (stereo not drawn)	i
COc1ccc(N2C(=O)c3cc4ccccc4n3CC2(C)C(=O)NCCC(C)C)c(OC)c1 (stereo not drawn)	i
CCc1ccc(NC(=O)N2CCn3c(C)ccc3C2CC)cc1 (stereo not drawn)	i
COc1ccc(-c2cc3n(n2)CC(C)(C(=O)NCc2ccccc2OC)N(c2ccc(OC)cc2)C3=O)cc1 (stereo not drawn)	i
Cc1cc2c(cc3n2CC(C)(C(=O)NC2CCCCC2)N(Cc2ccccc2C)C3=O)o1 (stereo not drawn)	i
COc1ccc2c(c1)c(NC(C)=O)c1n2CC(C)(C(=O)NC2CCCC2)N(Cc2ccccn2)C1=O (stereo not drawn)	i
CC(C)CNC(=O)c1ccc2c(=O)n(C(C)C)c3nn(CC(=O)Nc4ccc(C(C)C)cc4)c(=O)n3c2c1	i
CC(C)Oc1ccc(CN2C(=O)c3nc4ccccc4n3CC2(C)C(=O)NC2CCCCC2)cc1 (stereo not drawn)	i
COc1cccc(C(=O)NCCN2CCN(c3ccc(Cl)cc3)CC2)c1	i
CCOC(=O)c1cc2n(n1)CC(C)(C(=O)NC1CCCCC1)N(Cc1cccc(C)c1)C2=O (stereo not drawn)	i
Cn1c(=O)c2ccc(C(=O)NC3CCCC3)cc2n2c(=O)n(Cc3ccc(F)cc3Cl)nc12	i
COc1ccc(CC(=O)N2CCCC2C(=O)N2CCC(c3nc4ccncc4[nH]3)C2)cc1 (stereo not drawn)	i
CC1=CC(=O)[C@H]2C(C)(C)CCC[C@]2(C)[C@@]1(O)CO	i
C/C=C(\C)C(=O)O[C@H]1C=CC(=O)O[C@H]1/C=C/[C@@H](O)[C@H](C)O	i
O=C(CCc1nnn2c1CN(Cc1cn[nH]c1-c1ccc(F)cc1)CC2)N1CCCC1	i
SMILES	Methyltransferases	others
NC(Cc1c[nH]c2ccccc12)C(=O)O (stereo not drawn)	i
CCC(C)NC(=O)Cn1nc2n(Cc3ccccc3)c(=O)c3ccc(C(=O)NC4CCCC4)cc3n2c1=O (stereo not drawn)	i
CC1CC(C)CN(S(=O)(=O)c2ccc3c(c2)oc(=O)n3CC(=O)NCc2ccccn2)C1 (stereo not drawn)	i
Cc1ccc2nc(Nc3ccc4c(c3)n(C)c(=O)n4C)c(-n3nc(C)cc3C)nc2c1	i
Cc1nc2cccnc2n1CC1CCCN(S(=O)(=O)c2ccc3c(c2)OCCO3)C1 (stereo not drawn)	+	MTase-Glo ctr=-3%
C=CCn1c(=O)c2ccc(C(=O)NC(C)C)cc2n2c(=O)n(CC(=O)Nc3ccc(C)cc3C)nc12	i
CCOc1ccc(N2C(=O)c3cc4sc(CC)cc4n3CC2(C)C(=O)NC2CCCCCC2)cc1 (stereo not drawn)	i
Cc1cccc(-c2n[nH]n3c2nc(=O)c2ccc(C(=O)N4CCN(c5cc(C)ccc5C)CC4)cc23)c1	i
CCCNC(=O)N1Cc2c(sc3c2CCCC3)-n2cccc2C1C(C)C (stereo not drawn)	i
FC(F)(F)c1ccnc(N2CC[C@H](c3nnc(-c4ccncc4)o3)C2)n1	+	MTase-Glo ctr=-4%[85.7 µM]
COc1cccc(CN2C(=O)c3cc4sccc4n3CC2(C)C(=O)NC2CCC(C)CC2)c1 (stereo not drawn)	i
COc1ccc(-c2cc3nc4c(c(=O)n3[nH]2)CN(C(=O)CN(C)S(=O)(=O)c2cnc[nH]2)CC4)cc1	+	MTase-Glo ctr=-6%
Cc1ccc(S(=O)(=O)c2nnn3c2nc(NC(C)c2ccccc2)c2ccccc23)cc1 (stereo not drawn)	i
Cn1ccc2c(C(=O)NCCc3cnc[nH]3)nc(-c3ccc(N4CCOCC4)cc3)cc21	+	MTase-Glo ctr=2%[85.7 µM]
Cc1nccn1CCC1CCN(c2nccc(-c3ccccn3)n2)CC1	+	MTase-Glo ctr=4%
Cc1cnc(CCNC(=O)c2ccc(C#N)cc2)n1C1CC1	i
O=C(CN1C(=O)C2(CCCCC2)C1c1ccccc1)NCCc1c[nH]c2ccccc12 (stereo not drawn)	i
O=C(CCc1nnc2n(CCc3ccccc3)c(=O)c3ccccc3n12)NCCCN1CCOCC1	i
CC(C)CCn1c(=O)c2ccccc2n2c(=O)n(Cc3c(F)cccc3Cl)nc12	i
CC1(C)CCCC2(C)C(C(=O)O)=CCC12 (stereo not drawn)	i
COc1ccc(NC(=O)c2nc3sccn3c2-c2cccc(OC)c2)cc1	i
C[C@@H]1O[C@@H](O[C@H]2[C@H](O[C@H]3[C@H](O[C@H]4CC[C@@]5(C)C(CC[C@]6(C)C5CC=C5[C@@H]7CC(C)(C)C[C@@H](O)[C@]7(C)CC[C@]56C)[C@@]4(C)CO)O[C@H](C(=O)O)[C@@H](O)[C@@H]3O)O[C@H](C(=O)O)[C@H](O)[C@@H]2O)[C@H](O)[C@H](O)[C@H]1O (stereo partly drawn)	i
c1ccc(-c2[nH]nc3ncc(-c4cn[nH]c4)nc23)cc1	+	MTase-Glo ctr=25µM*
CSc1cccc(NC(=O)c2cc3n(n2)CC(C)(C(=O)NC2CCCCC2)N(C)C3=O)c1 (stereo not drawn)	i
COc1ccccc1N1CCN(S(=O)(=O)c2cccc3c2C(=O)c2ccccc2C3=O)CC1	i
SMILES	Methyltransferases	others
COc1cccc(-c2ccc(C(=O)N3CCC(NC(=O)c4ccc(C(F)(F)F)cc4)CC3)cc2)c1	i
CN1C(=O)c2cc(C(=O)NC3CCCCCC3)nn2CC1(C)C(=O)NC1CCCCC1 (stereo not drawn)	i
Cc1ccc(Cl)cc1NC(=O)N1CCn2cccc2C1C (stereo not drawn)	i
COC(=O)c1ncn2c1C(=O)N(Cc1cccc(Cl)c1)C(C)(C(=O)NC1CCCC1)C2 (stereo not drawn)	i
Cc1cc(-c2cc3c(cn2)N(C)CCN(C)C3)ccn1	+	MTase-Glo ctr=-4%[114 µM]
CCCCNC(=O)c1cccc(-c2cc(N3CCN(C)CC3)nc(N)n2)c1	+	MTase-Glo ctr=-1%
COc1cccc2c1OCCCN(c1cc(C3CC(O)C3)nc(N)n1)C2 (stereo not drawn)	+	MTase-Glo ctr=-2%
CCOC(=O)c1cc2n(n1)CC(C)(C(=O)NC1CCCCC1)N(c1ccccc1C)C2=O (stereo not drawn)	i
CS(=O)(=O)NC1CCN(c2cc(C3CC(N)C3)nc(N)n2)CC1 (stereo not drawn)	i
O=C1CN(Cc2ccc(-c3ccccc3)cc2)CCN1c1ccc(Cl)nn1	i
COc1ccccc1-c1cccc(CN2CCC(NC(C)=O)CC2)c1	i
